From PubChem BioAssay
Values without a mark were called inactive. Calls of active or inactive are those of the source.

tested on: not listed separately; assay: MM1S myeloma cell viability, profiling panel, resazurin fluorescence, basal, 24 h, PK04 Diversity Set (AID 1174); conditions: higher = more signal, called active from +8 up or from −8 down;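 further: MM1S multiple myeloma cell line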
Further: test concentration not given here.

Row | SMILES | z-score
1 | C=C(/C(=C/C[C@@H](OC(C)=O)c1ccc(CO)o1)c1cnc2ccccc2c1)C(C)C | 0.0858
2 | O=C1O[C@H](c2ccccc2)[C@H](c2ccccc2)N2[C@H]1[C@@H](C(=O)NC[C@H](O)c1ccccc1)[C@]1(C(=O)Nc3ccc(C#CC4(O)CCCCCC4)cc31)[C@H]2c1ccccc1OCCO | -7.19
3 | O=C1C[C@@](C(=O)O)(c2ccc([N+](=O)[O-])cc2)[C@@H](c2ccc(CO)cc2I)N1C1CCCCC1 | -1.62
4 | COc1ccc(CCNC(=O)[C@@]2(C)c3ccccc3C(=O)N(Cc3ccccc3)[C@H]2c2ccc(CO)cc2)cc1 | 0.617
5 | CC1CC/C=C\[C@H]2OC34C=CCN(Cn5nnc6ccccc65)C(=O)[C@H]3N(CCCO)C(=O)[C@@H]4C2C(=O)O1 (stereo not given in full) | 0.502

target: Dihydroorotate dehydrogenase (quinone), mitochondrial (Plasmodium falciparum (isolate 3D7)) (UniProt Q08210); assay: PfDHODH enzyme inhibitors, primary screen, biochemical, C-terminal His tag, absorbance 600 nm (AID 1175); conditions: DCIP absorbance 600 nm, higher = more signal, called active from +8 up or from −8 down;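 further: recombinant parasite enzyme with a five histidine tag at its C terminus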
Sequence (Q08210 whole entry, looked up): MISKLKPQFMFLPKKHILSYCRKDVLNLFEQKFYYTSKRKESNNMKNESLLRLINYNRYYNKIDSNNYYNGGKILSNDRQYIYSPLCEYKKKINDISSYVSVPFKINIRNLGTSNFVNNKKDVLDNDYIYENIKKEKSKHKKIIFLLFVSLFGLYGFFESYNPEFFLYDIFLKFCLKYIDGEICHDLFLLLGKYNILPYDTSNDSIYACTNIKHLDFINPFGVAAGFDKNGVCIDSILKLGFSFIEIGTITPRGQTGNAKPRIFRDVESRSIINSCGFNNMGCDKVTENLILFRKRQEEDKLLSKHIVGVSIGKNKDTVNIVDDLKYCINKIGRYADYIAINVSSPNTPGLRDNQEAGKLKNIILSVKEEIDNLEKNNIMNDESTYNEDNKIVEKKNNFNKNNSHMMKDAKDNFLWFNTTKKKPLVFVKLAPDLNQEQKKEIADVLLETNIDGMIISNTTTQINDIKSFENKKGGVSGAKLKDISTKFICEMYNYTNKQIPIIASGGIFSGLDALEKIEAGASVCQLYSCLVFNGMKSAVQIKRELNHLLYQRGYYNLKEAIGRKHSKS

Row | SMILES | composite z-score
6 | CC1CC/C=C\[C@H]2OC34C=CCN(c5ccc6ccccc6c5)C(=O)[C@H]3N(CCCCCO)C(=O)[C@@H]4C2C(=O)O1 (stereo not given in full) | -0.164
7 | CN1C(=O)C2C=CC(C(O)C(C)(C)C)N(Nc3ccccc3)C2C1=O (stereo not given) | -0.702
8 | Cc1ccc(S[C@]2(C(=O)NCCCN(C)C)CC(=O)N(Cc3ccccc3)[C@@H]2c2ccc(CO)cc2)cc1 | -0.336
9 | O=C1O[C@H](c2ccccc2)[C@H](c2ccccc2)N2[C@H]1[C@@H](C(=O)NC[C@H](O)c1ccccc1)[C@]1(C(=O)Nc3ccc(C#CC4=CCCCC4)cc31)[C@H]2c1ccc(O)cc1 | -2.16
10 | O=C(CS)NCCCCCNC(=O)[C@H]1C[C@H]2C(=O)N[C@@H](Cc3ccccc3)C(=O)N2[C@H]1c1cccc(OCCO)c1 | 0.761
11 | CCCC[C@H]1OB(O)C[C@H]2C1=C(COc1ccccc1)C[C@H]1C(=O)N(Cc3ccccc3)C(=O)[C@H]12 | -1.25
12 | O=c1cccc(-c2cccc3ccccc23)o1 | -2.39
13 | CCCCCN1CC=CC23O[C@@H]4C=CCCOC(=O)C4[C@H]2C(=O)N(CCCO)[C@@H]3C1=O (stereo not given in full) | -1.36
14 | CS(=O)(=O)CCOC(=O)C1=CC(c2ccc(CO)cc2)=CC(c2cccs2)N(Cc2cccc(OC(F)(F)F)c2)C=C1C(=O)OCCS(C)(=O)=O (stereo not given) | -1.08
15 | C#C[C@H](O[Si](C#CCCCCCC)(C(C)C)C(C)C)c1ccccc1 | -0.719
16 | COc1ccc([Si](C)(C)[C@@H]2[C@@H](CCO)O[C@]3(C(=O)N(Cc4ccccc4)c4ccc(N(C=O)c5ccccc5)cc43)[C@H]2C)cc1 | 0.186
17 | C=C(COC)C(=O)CC[C@H](OC(=O)c1cccnc1)c1ccccc1OCCO | -0.414
18 | C=CCC(OC(C)=O)[C@@H]1[C@@H](N(Cc2cc3ccccc3o2)C(=O)c2ccc(C)cc2)c2cc(OCCCO)ccc2N1C(=O)c1ccc(-c2ccccc2)cc1 (stereo not given in full) | -3
19 | NC(=O)[C@]1(Cc2ccccc2)N=C(c2ccc(OCCCO)cc2)O[C@@H]1c1ccccc1 | 0.417
20 | [N-]=[N+]=NCc1ccccc1C[C@]1(C(=O)NCCN2CCOCC2)N=C(c2ccc(OCCCO)cc2)O[C@H]1c1ccccc1CN=[N+]=[N-] | 1.31
21 | CCOC(=O)C1=CC[C@@H](c2cccc(Cl)c2)N(S(=O)(=O)c2ccc(C)cc2)[C@H]1c1ccc(C#N)cc1 | 0.21
22 | O=c1cccc(-c2ccccc2)o1 | -0.403
23 | CC(=O)NCCCC[C@@H]1NC(=O)[C@@H]2C[C@H](C(=O)NCc3ccc(F)cc3)[C@H](c3ccc(O)cc3)N2C1=O | -1.13

Row | SMILES | composite z-score
24 | O=C1OCCC=C[C@H]2OC34C=CCN(c5ccc6ccccc6c5)C(=O)[C@H]3N(CCCCCCO)C(=O)[C@@H]4C12 (stereo not given in full) | 0.401
25 | O=C1OCCC/C=C\[C@H]2OC34C=CCN(Cn5nnc6ccccc65)C(=O)[C@H]3N(CCCO)C(=O)[C@@H]4C12 (stereo not given in full) | -0.0502
26 | CC(C)OC(=O)C1=CCC(c2cccc(Cl)c2)O1 (stereo not given) | -0.582
27 | O=C1[C@H]2C=C(Br)[C@H](C[C@@H]2OCCOCCO)[C@@]12CO2 | 0.857
28 | O=c1cccc(-c2ccc3ccccc3c2)o1 | -1.14
29 | CCCCCCCCCCC(O)C1C=CC2C(=O)N(c3ccccc3)C(=O)C2N1Nc1ccc([N+](=O)[O-])cc1 (stereo not given) | -0.838
30 | CN1C(=O)C2C=CC(C(O)c3ccccc3)N(NC(=O)OC(C)(C)C)C2C1=O (stereo not given) | 0.802
31 | CN(C)CCCC[C@@H]1NC(=O)[C@@H]2C[C@H](C(=O)NCCCCCCN)[C@H](c3ccc(O)cc3)N2C1=O | -2.06
32 | CCOC(=O)C[C@H]1[C@H](OC(=O)c2cc3ccccc3oc2=O)[C@@H](NC(=O)c2ccc3ccccc3c2)c2cc(OCCCO)ccc2N1C(=O)c1ccccc1 | -2.91
33 | COc1ccc([Si](C)(C)[C@@H]2[C@@H](CCO)O[C@]3(C(=O)N(Cc4ccc(N5C(=O)c6cccc7cccc5c67)cc4)c4ccccc43)[C@H]2C)cc1 | -0.774
34 | O=C(NCC(O)CO)[C@@]1(Cc2ccccc2)COC(c2ccc(OCCCO)cc2)=N1 (stereo not given in full) | -0.815
35 | CC(C)(C)OC(=O)CC[C@]1(C(=O)NCC(O)CO)N=C(c2ccc(OCCCO)cc2)O[C@H]1c1ccccc1CN=[N+]=[N-] (stereo not given in full) | -0.59
36 | C=C(/C(=C/C[C@@H](OC(C)=O)c1ccc(CO)o1)c1cnc2ccccc2c1)C(C)C | -8.23 (active)
37 | O=C1O[C@H](c2ccccc2)[C@H](c2ccccc2)N2[C@H]1[C@@H](C(=O)NC[C@H](O)c1ccccc1)[C@]1(C(=O)Nc3ccc(C#CC4(O)CCCCCC4)cc31)[C@H]2c1ccccc1OCCO | -0.147
38 | O=C1C[C@@](C(=O)O)(c2ccc([N+](=O)[O-])cc2)[C@@H](c2ccc(CO)cc2I)N1C1CCCCC1 | -1.68
39 | COc1ccc(CCNC(=O)[C@@]2(C)c3ccccc3C(=O)N(Cc3ccccc3)[C@H]2c2ccc(CO)cc2)cc1 | -0.984
40 | CC1CC/C=C\[C@H]2OC34C=CCN(Cn5nnc6ccccc65)C(=O)[C@H]3N(CCCO)C(=O)[C@@H]4C2C(=O)O1 (stereo not given in full) | 0.317
